Assay outcomes: PubChem, National Center for Advancing Translational Sciences (NCATS)
CHX counter – affects cycloheximide protein synthesis inhibition readout, counter-screen; cell reporter, cycloheximide protein synthesis inhibition counterscreen; max response, %; 300,000 tested, 12% active; AID 2314; in the data active = max response mostly above about 13%, no sharp cut-off; inactive = mostly below about 14%; note: read at 38.3 µM for the half of the compounds with a filed dose; 0% is about no effect
Shiga inhibitor – blocks Shiga toxin action in Vero cells | inhibition, % at 38.7 µM | AID 2315 | Vero cells, Shiga toxin protein synthesis inhibition reporter | 290,000 tested, 9.2% active; in the data active = inhibition mostly above about 28%, no sharp cut-off; inactive = mostly below about 43%; note: 0% is about no effect
Giardia FBPA inh – blocks Giardia fructose-bisphosphate aldolase activity. purified Giardia FBPA. Potency, µM (titrated, usually from 59.6 µM), inactives show at the highest dose activity, negative = inhibition, actives largely listed as inhibitors. 290,000 tested, 0.71% active; note: potency is the fitted concentration of half-maximal effect; % is set by controls: 0 for no effect and ±100 for the full control effect; nearly all actives have a fitted effect of over 55% in size
Target sequence (A8B2U2 whole entry, looked up): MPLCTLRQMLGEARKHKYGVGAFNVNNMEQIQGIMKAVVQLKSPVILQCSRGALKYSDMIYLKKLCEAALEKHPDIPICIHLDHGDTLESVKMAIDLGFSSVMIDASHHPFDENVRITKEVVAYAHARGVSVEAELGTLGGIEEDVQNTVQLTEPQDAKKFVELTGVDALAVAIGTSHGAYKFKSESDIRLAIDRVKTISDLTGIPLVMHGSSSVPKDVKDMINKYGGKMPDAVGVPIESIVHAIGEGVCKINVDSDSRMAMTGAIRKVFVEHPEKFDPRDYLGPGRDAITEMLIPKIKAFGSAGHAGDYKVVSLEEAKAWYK
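Giardia FBPA (40 nM reagent) was preincubated 10 min at RT with compound (up to 57.5 uM final), then substrate plus GAPDH/TPI/NAD/arsenate coupling system with diaphorase/resazurin was added; resorufin fluorescence (525/598 nm) was read after 20 min.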
NS1 function inh – blocks influenza NS1 protein function | Potency, µM (series often up to 46.1 µM), without a hit: top-dose activity, positive = more growth | 270,000 tested, 0.4% active | AID 2326; calls by dose curve; note: potency is the fitted concentration of half-maximal effect; actives are rising curves; nearly all actives have a fitted effect of over 50% in size
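OD600 was taken as the measure of yeast growth restored by compound in an NS1-expressing S. cerevisiae strain. Cells had been washed out of glucose medium and diluted 1:100 into galactose -URA medium, pH 6.0.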
LmPK inhibitor – blocks Leishmania mexicana pyruvate kinase activity; Q27686; purified LmPK, Kinase-Glo ATP luminescence, 1 h; Potency, µM (highest dose often 57.5 µM), inactives show top-dose activity change, negative = inhibition, usual class: inhibitors; 290,000 tested, 0.37% active; note: potency is the fitted concentration of half-maximal effect; % is set by controls: 0 for no effect and ±100 for the full control effect
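In 50 mM imidazole pH 7.2 with 7 mM MgCl2, LmPK (0.1 nM) turned over PEP (0.5 mM) and ADP (0.1 mM) for 1 h at room temperature. Luciferase read-out of ATP.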
Numbers without * were called inactive; i = inactive; u = inconclusive; x = no result given; [ ] = remark or other dose. This is a sample that favours compounds with a hit; in the whole collection about 14% have one here. Unless noted, calls come from the whole dose curve; as a rule, active = well fitted curve in the direction sought with a large enough effect; inconclusive = small, poorly fitted or top-dose-only effect, or another doubt; inactive = no such curve, though single readings can be large; an effect the other way counts as inactive or inconclusive.

SMILES	CHX counter	Shiga inhibitor	Giardia FBPA inh	NS1 function inh	LmPK inhibitor
CCCCCCC1=Cc2cc(OC)c(OC)cc2C(C(C(C)=O)C(=O)OCC)O1 (centres undefined)	x	x	-10%[12.9 µM]	x	x
COCCSc1ccccc1C(=O)Nc1ccc2c(c1)OCCO2	20	2	-8%	-7%	4%
CN(C)[C@H]1C(=O)C(C(=O)NCN2CCCC2)=C(O)[C@]2(O)C(=O)C3=C(O)c4c(O)cccc4[C@@](C)(O)[C@H]3C[C@@H]12	x	x	4.5µM*	x	x
CCOc1ccc(NC(=O)CSc2ccccc2N)cc1	39*	118*	-5%	1%	2%
COc1cccc(/C=N/NC(=O)CN2CC(c3ccccc3)CC2=O)c1O (centres undefined)	34*	40*	-27%	-4%	-7%
Cc1ccc(NC(=O)Cn2c(=O)c3cccn3c3ccccc32)cc1	-2	-5	x	-5%	-2%
Cc1ccc(-n2ncc3c(NCc4ccccc4)ncnc32)cc1	111*	103*	-4%	17%	11%
O=C(Nc1ccccc1)/C(=C/c1ccccc1)c1ccccc1	-2	4	-4%	17%	6%
S=C(NCCNC(=S)Nc1ccccc1Cl)Nc1ccccc1Cl	0	20	u	3%	1%
O=C(Cn1nnc(-c2ccccc2)n1)NCc1cccs1	5	11	-1%	-16%	17%
COc1cccc2c1OC1(C)CC2NC(=O)N1c1cccc(C(=O)Nc2ccc3c(c2)OCCO3)c1 (centres undefined)	33*	93*	-5%	-1%	2%
OC[C@@H](O)CN1CCN(c2ccccc2)CC1	x	x	5%[21.7 µM]	x	x
C/C(=N\NC(=S)NCc1ccccc1)c1cccc(Br)c1	49*	68*	11%	-4%	5%
COc1ccccc1CCn1c(=O)c(-c2ccc(F)c(F)c2)nc2cncnc21	x	x	-3%	x	x
O=C(NN=C1CCCC1)c1cc(-c2ccc(F)cc2)nc2ccccc12	8	28	-2%	x	3%
Clc1ccc(OCc2nc(-c3ccncc3)no2)c(Br)c1	40*	71*	5%	-52%	0%
Cn1c(-c2ccc(N)cc2)nc2ccccc21	56*	75*	-7%	-2%	u
Clc1ccc(/C=N/Nc2nnc(-c3ncc[nH]3)c3ccccc23)cc1	34*	112*	3%	22%	3%
C/C(=N\NC(=S)Nc1ccccc1C)c1ccc(O)cc1	13*	43	-19%	0%	1%
Cc1ccc(-c2csc3nc(CSc4nnc(-c5ccc(Cl)cc5)n4C)[nH]c(=O)c23)cc1	13*	-9	5%	14%	4%
O=S(=O)(c1ccc(F)c(F)c1)N1CCC2(CC1)OCCO2	1	-4	x	6%	3%
C[C@@]12C[C@H](O)C3[C@H](CCC4=CC(=O)CC[C@]43C)[C@H]1CC[C@@H]2c1csc(-c2ccccc2)n1 (some centres undefined)	x	x	x	-5%	x
COc1ccc2c(c1)[nH]c1c(=O)n(Cc3ccco3)cnc12	13*	39	10%	4%	5%
O=C(CSc1nccn1Cc1ccco1)Nc1cccc(F)c1	27*	39*	-10%	-4%	-6%
COc1ccnc(CSC(N)=Nc2ccccc2C(F)(F)F)c1	15	22*	-22%	-11%	3%
SMILES	CHX counter	Shiga inhibitor	Giardia FBPA inh	NS1 function inh	LmPK inhibitor
CN(CCC1CCCCO1)C(=O)CCc1nnc(CCCCc2ccccc2)o1 (centres undefined)	17*	33	2%	-5%	2%
Cc1cc(OCC(=O)N2CCCC2)ccc1Cl	23*	52*	2%	-5%	-4%
Cc1ccc(NC(=O)Cc2c(O)c3ccccc3[nH]c2=O)c(C)c1	18*	22	2%	2%	-5%
CCS(=O)(=O)c1nc(S(=O)(=O)c2ccc(Cl)cc2)c(NCCN2CCOCC2)s1	4	-7	-6%	u	3%
Cc1ccc(CNc2ccc(N3CCOCC3)c(Cl)c2)cc1	22*	30*	-14%	-7%	-4%
Cc1ccccc1C(=O)NC1CCN(C(=O)Nc2ccc(F)cc2)CC1	-5	-8	10%	-6%	-1%
O=C(NCC1CCCCC1)c1ccc(=O)[nH]c1	-2	15	5%	3%	-2%
COC(=O)Cn1c(C(=O)N2CCCC2)cc2c1C[C@H]1CN(C(=O)c3ccccc3)[C@@](Cc3ccccc3)(C(=O)OC)[C@@H]21	x	x	6%	x	x
O=S(=O)(NCC1CCCO1)c1ccc(Cl)cc1 (centres undefined)	-1	-1	-9%	7%	1%
CC(C)CCn1cnc2c(NCc3ccccc3)ncnc21	29*	37	4%	-9%	1%
CN(C)/C=N/c1nc(-c2ccc3c(c2)OCO3)cs1	53*	178*	0%	4%	u
COc1ccccc1C(=O)COC(=O)COc1cccc2c1OC(C)(C)C2	52*	85*	x	-72%	-3%
COC(=O)C1C(=O)C2=C(CC1C)NC(C)=C(C(=O)OC1CCCC1)C2c1ccc(N(C)C)cc1 (centres undefined)	6	-21	-13%	-45%	0%
COc1cccc2cc(C(=O)NCc3ccco3)c(=O)oc12	34*	74*	1%	1%	9%
CCN(C(=O)CCN1C(=O)c2ccccc2C1=O)C1CCCCC1	-1	34	-1%	-8%	3%
CC/C(=N\Nc1nncc2ccccc12)c1ccc(F)cc1	47*	71*	-4%	1%	0%
O=C1c2ccccc2NC(c2ccc(Cl)cc2Cl)N1O (centres undefined)	-5	-16	4%	-71%	2%
c1ccc2cc(CNCc3cccc4ccccc34)ccc2c1	-1	35	0%	-8%	-6%
O=C1NN(c2ccc(Cl)cc2)C(=O)/C1=C\c1ccc(-c2cccc(C(=O)O)c2)o1	20	21	7%	x	19%
O=C1c2ccccc2-c2nc3ccccc3cc21	34*	69*	2%	-48%	u
COc1ccc(C)cc1NC(=O)CSCc1ccccc1C	3	x	4%	-24%	10%
Cc1cc(Br)ccc1OCC(=O)NC1CCCC1	35*	52*	-1%	-14%	1%
COc1cccc(NC(=O)[C@H](CC(C)C)NC(=O)N2CCn3c2nc2ccccc23)c1	-8	-6	9%	25%	6%
COC(=O)c1cccc(COC(=O)c2ccc(N(C)C)cc2)c1	-3	19	-1%	1%	2%
O=C(Cn1cc(SCc2ccc(Cl)cc2)c2ccccc21)N1CCOCC1	26*	32*	-20%	-32%	-9%
c1ccc2c(C3=NNC(=NC4CCCCC4)SC3)c[nH]c2c1	36*	26	0%	u	-1%
NC(=O)C1=C[C@H](C2CCCCC2)C[C@H](OCc2ccc(CO)cc2)O1	50*	63*	-15%	4%	7%
O=C(NC1=NCCS1)c1cc(-c2ccc(F)cc2)nc2ccccc12	17*	10	-5%	-6%	-1%
